Records with an inconclusive call do not appear. Where a call stands in place of a potency, no number is given. Active and inactive are the calls of the source. The call rests on the fitted dose curve; in most records, active means well fitted cell-killing curve with a large enough effect; inconclusive means small, poorly fitted or top-dose-only effect; inactive means no such curve, though single readings can be large or run the other way.

These results are taken from PubChem BioAssay (NCATS).
Potency means the concentration at half of the fitted maximal effect.

A short description of this experiment: qHTS of pediatric cancer cell lines to identify multiple opportunities for drug repurposing: Primary screen for SK-N-SH cells (AID 1347098). Further: nearly all actives have a fitted effect of over 65% in size. The conditions noted are these: SK-N-SH viability, CellTiter-Glo luminescence, 48 h; series mostly up to 57 µM. The text has this: Drug repurposing or repositioning has been offered as a strategy for drug development in oncology programs. This approach has special potential for childhood cancers and other rare or orphan diseases, where the expected return on new drug development has been a disincentive to pharmaceuticals.
In this project we exploit the poly-pharmacology of drugs to discover new indications via phenotypic screening of a panel of 19 well-characterized cell lines derived from solid tumors seen in children and adolescents. The goal is to identify approved drugs with previously unrecognized anticancer properties that has the potential to reveal new mechanisms and biological processes involved in carcinogenesis or drug resistance. We employed a titration-based paradigm (quantitative high-throughput screening or qHTS), where all compounds were tested at multiple concentrations for their effect on cell viability. Concentration-response curves (CRCs) were derived directly from the primary screen, and both potency and efficacy values were used to identify compounds with robust bioactivity profiles. We screened the NIH Chemical Genomics Center (NCGC) Pharmaceutical Collection (NPC) and Mechanism Interrogation Plate (MIPE) small molecule collections of approved and investigational compounds against these cell lines; and measured metabolically active cells after 48 hours of compound treatment as a proxy for cell viability.
Assay Submitter: Nathalia J. Martinez, National Center for Advancing Translational Sciences, National Institutes of Health, Rockville, MD, USA; email: natalia.martinez@nih.gov
[1] Shen, M et al. Quantitative high-throughput phenotypic screening of pediatric cancer cell lines identifies multiple opportunities for drug repurposing. Oncotarget 2017 Dec 19;9(4):4758-4772. PMID 29435139.
The cells were obtained from University of North Carolina (UNC), Pediatric Preclinical Testing Program (PPT), and Coriell Institute (CI).
qHTS cell viability assay:
Cells were assayed in growth media at a density of 500-1,000 cells/well. Five microliters of cells were dispensed into 1,536-well, white, solid-bottom, TC-treated plates (Greiner Bio One) using a multidrop dispenser and incubated at 37 degrees C, 5% CO2, under a humidified atmosphere for 5 hours. Twenty-three nanoliters of compounds and controls (neutral control DMSO or positive control bortezomib at final concentration of 2.3 µM) were subsequently transferred by Kalypsys pintool. For primary screens, the MIPE collection was tested at 11-point dilutions (final concentrations range from 0.78 nM to 46 µM) and the NPC collection at 8-point dilutions (final concentrations range from 0.59 nM to 46 µM). Compounds tested in follow-up screens were assayed at 11-point dilutions. Cells were incubated for 48 hours, followed by addition of 3 µL of CellTiter-Glo (Promega). After a 15 min incubation at room temperature, samples were analyzed for luminescence intensity using a ViewLux High-throughput CCD imager equipped with clear filters.
For orientation: qHTS replaces the single test concentration by a dilution series.
As for `CCc1ccc(CCOc2ccc(CC3SC(=O)NC3=O)cc2)nc1` (stereo not given), the Potency result was “inactive”.
In the case of `CCC(=O)N[C@H]1CC[C@H](C(=O)N(C)c2ccc(-c3nc4ccccc4o3)cc2)C1` it was 0.961 µM (active); in that of `O=C(C=Cc1ccc(/C=C/C(=O)Nc2ccc(C3=NCCN3)cc2)cc1)Nc1ccc(C2=NCCN2)cc1`, “inactive”.
As for `CC(C=CC1=C(C)CCCC1(C)C)=CC=CC(C)=CC(=O)O`, the Potency entry is “inactive”.
Take `COc1ccc2nc(S(=O)Cc3ncc(C)c(OC)c3C)[nH]c2c1` (stereo not given): the Potency entry is “inactive”.
Take `COc1ccccc1-c1cccc(-c2c(O)c3cc(C#N)c(Cl)cc3[nH]c2=O)c1`: the Potency result is “inactive”.
In the case of `Cc1cnc(NC(=O)C2=C(O)c3ccccc3S(=O)(=O)N2C)s1` it was “inactive”; in that of `CC(=O)NC(C)c1ccc(Oc2ccc(OC(C)C)cc2)cc1` (stereo not given), “inactive”; in that of `O=C(Nc1cccnc1)N1CCC(Cc2cccc(Oc3ccc(C(F)(F)F)cn3)c2)CC1`, “inactive”.
In the case of `C[C@]12CC[C@H](O)CC1=CC[C@@H]1[C@H]2CC[C@]2(C)C(c3cccnc3)=CC[C@H]12` it was “inactive”.
Regarding `Nc1nc2c(ncn2COCCO)c(=O)[nH]1`, the Potency result is “inactive”.
The value for `CCCc1nc2c(C)cc(-c3nc4ccccc4n3C)cc2n1Cc1ccc(-c2ccccc2C(=O)O)cc1` was “inactive”.
In the case of `CCOC(=O)N[C@@H]1CC[C@@H]2[C@@H](C1)C[C@H]1C(=O)O[C@H](C)[C@H]1[C@@H]2C=Cc1ccc(-c2cccc(F)c2)cn1` it was 21.5 µM (active); in that of `CN(C)C(=O)c1ccc(S(=O)(=O)c2ccc(NC(=O)[C@@](C)(O)C(F)(F)F)c(Cl)c2)cc1`, “inactive”.
The value for `NC(=O)c1cnccn1` was “inactive”; that for `C[C@]12CCC(=O)C=C1CC[C@@H]1[C@@H]2[C@@H](O)C[C@@]2(C)[C@H]1CC[C@]2(O)C(=O)CO` was “inactive”; that for `c1ccc([C@H]2CN3CCSC3=N2)cc1` was “inactive”.
Regarding `CO[C@@H]1[C@H](N(C)C(=O)c2ccccc2)C[C@H]2O[C@]1(C)n1c3ccccc3c3c4c(c5c6ccccc6n2c5c31)C(=O)NC4`, the Potency is 1.92 µM (active).
Turning to `COc1nc(-c2ccc3c(c2)OCO3)n(-c2ccc(NC(=O)CSc3ccccc3)cc2)n1`, the Potency result is “inactive”.
The value for `Clc1ccc(Nc2nnc(Cc3ccncc3)c3ccccc23)cc1` was 21.7 µM (active); that for `N#CC[C@H](C1CCCC1)n1cc(-c2ncnc3[nH]ccc23)cn1` was “inactive”.
`O=C(O)[C@@H](c1ccc(OCc2ccc3ccccc3n2)cc1)C1CCCC1`: the Potency result was “inactive”.
The value for `CC(C)(C)NCC(O)c1ccc(O)c(CO)c1` (stereo not given) was “inactive”; that for `NCCc1ccc(O)c(O)c1` was “inactive”; that for `CC(C)(C)OC(=O)CN(Cc1ccc(Cl)cc1)Cc1ccc([N+](=O)[O-])s1` was “inactive”.
In the case of `CCCCNc1cc(C(=O)O)cc(S(N)(=O)=O)c1Oc1ccccc1` it was “inactive”; in that of `NCCCC(N)(C(=O)O)C(F)F` (stereo not given), “inactive”; in that of `COc1cc(Nc2ncc3c(n2)-c2ccc(Cl)cc2C(c2c(F)cccc2OC)=NC3)ccc1C(=O)O`, 8.57 µM (active).
In the case of `COc1cc2c(cc1OC)CN(CCc1ccc(NC(=O)c3cccc4c(=O)c5cccc(OC)c5[nH]c34)cc1)CC2` it was 12.1 µM (active); in that of `Cn1c(=O)c(F)c(Nc2ccc(I)cc2F)c2c(=O)n(C[C@@H](O)CO)cnc21`, 6.81 µM (active); in that of `N=c1nc(N2CCCCC2)cc(N)n1O`, “inactive”.
Regarding `O=S(=O)(N=Cc1c(O)ccc2ccccc12)c1cccs1`, the Potency result is “inactive”.
As for `COc1ccc(C2=N[C@H](c3ccc(Cl)cc3)[C@H](c3ccc(Cl)cc3)N2C(=O)N2CCNC(=O)C2)c(OC(C)C)c1`, the Potency is 3.83 µM (active).
The value for `CCCn1c(=O)c2[nH]c(C34CC5CC3C[C@@H](C5)C4)nc2n(CCC)c1=O` was “inactive”; that for `Cc1cc(C=c2sc3nc4ccccc4n3c2=O)c(C)n1-c1ccccc1` was “inactive”; that for `CC(c1cc2ccccc2s1)N(O)C(N)=O` (stereo not given) was “inactive”.
In the case of `CNC[C@H](O)c1cccc(O)c1` it was “inactive”; in that of `CCOc1cc(N2CCC(O)CC2)ccc1Nc1ncc2c(n1)N(C)c1ccccc1C(=O)N2C`, 4.29 µM (active); in that of `CC(=O)Oc1ccccc1C(=O)O`, “inactive”.
In the case of `CN(C)c1ccc(C2Nc3ccc4ccccc4c3C3=C2C(=O)CC(C)(C)C3)cc1Br` (stereo not given), the Potency result was “inactive”.
